# Source: PubChem BioAssay
# Most compounds without a hit are left out; they make up all but 2.1% or so of the library.
# Abeta yeast res: qHTS for compounds that reverse cellular toxicity of Amyloid beta (A-beta) peptide in yeast: Primary Screen. yeast expressing A-beta42, growth rescue, OD600, 48 h; response scale: 0% DMSO, 100% iron-clioquinol control. AID 1347071, 2019. 0.063% of 410,000 active. Potency, µM (titrated, usually from 46.1 µM), usual class: activators; also: nearly all actives have a fitted effect of over 55% in size
#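 Growth rescue measured by 600 nm absorbance after 48 h yeast culture at 30 C with compound. Values normalized between DMSO and an equimolar ferric chloride plus clioquinol control.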
# FUS suppressor: qHTS for Suppressors of FUS Proteinopathy: Primary screen using FUS-linked yeast assay; Potency, µM (series often up to 76.6 µM), usual class: activators; 0.24% of 390,000 active; S. cerevisiae FUS-expressing, growth rescue, OD600, 24 h;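 also: plate controls were DMSO vehicle for no effect and reference control for full effect; nearly all actives have a fitted effect of over 55% in size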
#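 Quantitative HTS measuring growth restoration of FUS-toxic yeast. Galactose-induced cells (OD 0.005) were exposed 24hr at 30C to compounds at several concentrations, then absorbance at 600 nm was recorded.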
# aSyn rescue: qHTS of alpha-syn Inhibitors; Yeast expressing alpha-synuclein, growth rescue, BacTiter-Glo, 24 h; Potency, µM (titrated, usually from 46.1 µM), without a hit: top-dose growth rescue (activation), actives largely listed as activators; 0.14% of 370,000 active; also: % of control where 0% means no effect; nearly all actives have a fitted effect of over 65% in size
#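 Galactose-induced alpha-syn yeast (OD600=0.02, raffinose-pregrown) + pinned cpd, 24 hr, 30 deg C; growth by BacTiter-Glo luminescence. Growth restoration scores as activation.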
# TDP43 rescue: qHTS of TDP-43 Inhibitors; TDP-43 expressing yeast growth rescue, BacTiter-Glo, 24 h; Potency, µM (series often up to 46.1 µM), inactives show at the highest dose growth rescue (activation), actives largely listed as activators; 1.8% of 410,000 active; AID 652104, 2013; also: % of control where 0% means no effect; nearly all actives have a fitted effect of over 50% in size
#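 Yeast cells expressing TDP-43 under galactose induction are exposed to compounds for 24 hr at 30 deg C. BacTiter-Glo luminescence measures growth, so protective compounds score as activators.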
# Numbers without * were called inactive; i = inactive; ? = inconclusive; nt = not tested or not shown; [ ] = dose if it differs, or a comment. Calls follow the shape of the dose curve; as a rule, active = well fitted curve in the direction sought with a large enough effect; inconclusive = small, poorly fitted or top-dose-only effect, or another doubt; inactive = no such curve, though single readings can be large; an effect the other way counts as inactive or inconclusive. Potency is read from the fitted curve at half-maximal effect.
SMILES,Abeta yeast res,FUS suppressor,aSyn rescue,TDP43 rescue
CC(=O)n1c2c(c3ccccc31)OC(N)=C(C#N)C2c1ccc(C(C)C)cc1 (stereo not drawn),i,i,20µM*,1%
COc1ccccc1N1CCN(C2CC(=O)N(c3cccc(Br)c3)C2=O)CC1 (stereo not drawn),i,i,-70%,27%
COc1ccc(OCC(=O)Nc2ccccc2N2CCCCC2)cc1,i,i,16%,11µM*
O=C1NC[C@H](c2ccccc2)OC(=O)[C@H](Cc2ccc(F)cc2)CC/C=C/C[C@@H]1CC(=O)N(CCO)Cc1ccccc1,i,?,4%,18%
COc1ccc(C(O)c2nc(-c3cc(F)cc(F)c3)cs2)cc1 (stereo not drawn),?,i,?,35µM*
CC1CN(C(=O)c2cccc(COc3ccccc3Cl)c2)CC(C)O1 (stereo not drawn),i,i,1%,-21%[0.397 µM]
Cc1ccc(S(=O)(=O)N2CCN(c3nc(-c4ccc(CN5CCNCC5)s4)nc4ccccc34)CC2)cc1,nt,nt,-2%,nt
CC(C)CNC(=O)OCc1cn(Cc2cc(F)ccc2F)nn1,nt,i,nt,nt
N#CC(c1ccccc1)C(CC(=NO)c1ccccc1)c1ccccc1 (stereo not drawn),i,i,?,18µM*
CCCCCn1nnnc1C1(C)CN(S(C)(=O)=O)CC(=O)N1Cc1ccco1 (stereo not drawn),nt,i,nt,nt
O=C(c1ccoc1)N1CCN(c2cc(-c3ccccc3)nc3cc(-c4ccccc4)nn23)CC1,i,i,-1%,18µM*
CC(C)[C@@H]1CC[C@@H](C)c2c(-c3ccccc3)n[nH]c21,i,i,?,11µM*
COC(=O)c1c(-c2ccccc2)[nH]c(-c2nccc3ccccc23)c1C(=O)OC,i,i,11%,13%
Fc1ccc2[nH]c(-c3cccs3)cc2c1,?,i,nt,20µM*
COc1ccc(S(=O)(=O)N2CCC(c3nnc(-c4ccccc4C)o3)CC2)c(OC)c1,i,32µM*,nt,0%
CC(C)(C)OC(=O)COc1cc(OCC(=O)OC(C)(C)C)c2c(=O)cc(-c3ccccc3)oc2c1,i,32µM*,0%,18%
O=C(COc1ccccc1C(=O)Nc1ccccc1)Nc1ccc(Br)cc1,nt,nt,9%,nt
C[C@]12CCC(O)CC1=CCC1C2CC[C@]2(C)/C(=N\NC(N)=S)CCC12 (stereo partly drawn),2.5µM*,i,3%,25%
O=C1CC(Sc2ccc(Cl)cc2)C(=O)N1c1ccc2c(c1)OCCO2 (stereo not drawn),i,i,26%,11µM*
COc1ccc(CNC(=O)c2ccc(CN3C(=O)C(C)=C(c4ccc(C)cc4)S3(=O)=O)cc2)cc1,i,?,nt,3%
CCCOc1ccc(C(=O)NNC(=S)NC(=O)c2ccco2)cc1,i,i,-28%,6.3µM*
CCOc1ccc(NC(=O)CSCc2cnn(-c3ccccc3)c2-n2cccc2)cc1,i,i,11%,20µM*
Nc1cccc(Oc2c(F)c(F)c(Oc3cccc(N)c3)c(F)c2F)c1,i,i,-13%,5.6µM*
CC(=O)c1c(C)[nH]c(C(=O)OCc2cccc(Cl)c2)c1C,i,i,-9%,16µM*
COc1ccc(C(=O)/C=C/C(=O)N(Cc2ccccc2)C(C(=O)NC2CCCCC2)c2ccncc2)c(O)c1 (stereo not drawn),i,nt,12%,17%
SMILES,Abeta yeast res,FUS suppressor,aSyn rescue,TDP43 rescue
Cc1cc(C)cc(C(=O)NCC(=O)N2CCN(c3cccc(Cl)c3)CC2)c1,i,i,2%,13µM*
COC(=O)/C=C1\OC(C2CC2)c2ccccc21 (stereo not drawn),i,i,-9%,28µM*
C[C@]12c3[nH]c4ccc(Cl)cc4c3CCN1C(=O)[C@@H](CC(=O)NCC13CC4CC(CC(C4)C1)C3)C[C@@H]2C(=O)N1CCCCC1,i,i,16µM*,19%
CN(Cc1ccccc1)C(=O)OCc1cn(Cc2cccc(F)c2F)nn1,nt,i,nt,nt
O=C(Cc1ccccc1)NC(=S)Nc1ccc(OC(F)F)cc1,11µM*,i,-7%,25%
O=C(/C(=C/c1ccc(Cl)cc1)c1nc2ccccc2[nH]1)c1cccs1,i,i,-23%,3.2µM*
COc1cc(C(=O)NCC2CCCO2)cc(Br)c1OCc1ccccc1 (stereo not drawn),i,i,3%,14µM*
Cc1ccccc1-c1nnc(C2CCN(S(=O)(=O)c3ccc(Cl)cc3)CC2)o1,i,i,nt,13%[9.22 µM]
COc1ccc(-c2nnc(-c3ccc(N)cc3)o2)cc1,i,i,5%,10µM*
O=C(Nc1ncc2c(n1)-c1ccccc1CC2)c1ccc(Cl)cc1,i,i,13%,3%
N#Cc1cccc(-c2csc(C(O)(c3ccccc3)C(F)(F)F)n2)c1 (stereo not drawn),13µM*,i,-50%,-80%
O=C(Cc1ccccc1)c1ccc(O)cc1,?,i,-4%,12%
O=C(Nc1nnc(-c2cccnc2)s1)c1cnc2ccccc2c1,nt,i,nt,nt
CC1(c2nnnn2-c2ccc3ccccc3c2)CSCC(=O)N1C1CC1 (stereo not drawn),nt,i,nt,nt
COc1ccc(CCNC(=O)CCCN2C(=O)c3ccccc3C2=O)cc1,i,i,1%,21%[9.22 µM]
CCCCNC(=S)N1CCn2cccc2C1c1ccc(F)cc1 (stereo not drawn),i,?,7%,16µM*
CCOC(=O)CC[C@@]1(C(=O)OCC)C[C@@H](CC(=O)N2CCN(C(=O)c3ccco3)CC2)C(=O)N2CCCC=C21,nt,i,nt,nt
COCC#Cc1ccc(CC[C@H]2O[C@H]3CC[C@H](CO)O[C@H]3C[C@H]2n2cc(C(C)(C)O)nn2)cc1,nt,i,nt,nt
CCCCN(C)C(=O)c1cc2cc3ccc(OC)cc3nc2o1,i,i,2%,16µM*
Cc1ccc(Nc2ncc(C(=O)N3CCN(c4cccc(Cl)c4)CC3)c3ccccc23)cc1Cl,i,?,nt,16µM*
CCc1nc2ccc(C(=O)Nc3cccc(NS(C)(=O)=O)c3)cn2c1N(C)CCCc1ccccc1,i,i,-1%,0%
N#Cc1cn(CCCOc2ccccc2)c2ccccc12,?,i,-5%,23%
COC(=O)C1=C(C(=O)OC)C(c2cc(Br)ccc2O)c2sc(=O)[nH]c2S1 (stereo not drawn),i,i,7%,-7%
C=CCOc1c(Cl)cc(/C=N/O)cc1OC,i,i,-6%,-4%
CCc1ccc(NC(=O)COC(=O)c2ccccc2OCC(=O)N(C)C)cc1,nt,nt,-1%,nt
SMILES,Abeta yeast res,FUS suppressor,aSyn rescue,TDP43 rescue
O=C(NCc1ccccn1)Nc1ccc(Br)cc1Cl,i,i,3%,24%
CCOc1ccc(CCN2C(=S)N([C@@H](CC(C)C)CN3CCC[C@@H]3CN3C(=S)NC[C@@H]3Cc3ccccc3)C[C@@H]2Cc2ccc(O)cc2)cc1,i,28µM*,-40%,1%
Cc1ccc(C(=O)NCc2ccccc2)cc1NC(=O)c1nsc2ccccc12,i,i,nt,?
COc1ccc2c(c1)c(=O)oc1cc(OCC(=O)N3CCCC(C)C3)ccc12 (stereo not drawn),i,i,0%,25µM*
COc1ccc(/C=C/C(=O)c2cc(F)ccc2OC(=O)c2ccccc2)cc1OC,i,i,14%,13µM*
COc1cccc(OC)c1NC(=O)OC1CCC12CCC(c1ccccc1)CC2 (stereo not drawn),nt,i,nt,nt
Cc1ccc(Cl)cc1C1=CC(=O)C[C@H](c2ccc(F)cc2)C1,i,i,3%,?
